Consider 19 compounds from PubChem BioAssay (EPA / NIEHS).

Results filed as inconclusive are left out. Activity calls are given as the source filed them. Rule for the calls: active = hit-call score of the fitted dose curve at least 0.9, where 1 is the maximum; inconclusive = response in the unintended direction; inactive = score below 0.9.

A short description of experiment [1]: TOX21_p53_BLA_p2_viability: Viability Assessment in the Tox21 HCT-116 p53 Agonism Beta-lactamase Assay, Phase 2 (AID 2283591).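 Note: compound exposure lasted 16 h at 37 °C; actives lower the ATP signal meaning cytotoxicity.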 In outline: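 Cytotoxicity readout: CellTiter-Glo ATP luminescence, 30 min at room temperature, after the beta-lactamase read. Cells were HCT116 exposed 16 h at 37C to compounds pin-transferred at 217-fold dilution from DMSO stocks.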

Experiment [2] concerns the target Cellular tumor antigen p53 (Homo sapiens) (UniProt P04637). The experiment is described as follows: TOX21_p53_BLA_p2_ratio: Tox21 HCT-116 p53 Agonism Beta-lactamase Assay, Ratio, Phase 2 (AID 2283592). The method, boiled down:
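DMSO-normalized, positive-direction endpoint derived from the 460 nm/530 nm FRET ratio in HCT116 p53 beta-lactamase reporter cells exposed 16 h at 37C and loaded with CCF4-AM for 2 h.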

A short description of experiment [3]: TOX21_p53_BLA_p3_viability: Viability Assessment in the Tox21 HCT-116 p53 Agonism Beta-lactamase Assay, Phase 3 (AID 2283593).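 Note: cells exposed to compound for 16 h before reading.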 The method, boiled down: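 Cellular ATP was quantified by CellTiter-Glo luminescence, read after 30 min at room temperature. Beforehand, HCT116 cells (4000/well) received compound 5 h post-seeding, 217-fold diluted from DMSO, then incubated 16 h at 37C.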

The target in experiment [4] is Cellular tumor antigen p53 (Homo sapiens) (UniProt P04637). The experiment is described as follows: TOX21_p53_BLA_p3_ratio: Tox21 HCT-116 p53 Agonism Beta-lactamase Assay, Ratio, Phase 3 (AID 2283596). The method, boiled down: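 Cells were seeded at 4000/well, rested 5 h at 37C, then dosed with DMSO compound solutions (217-fold dilution) for 16 h. CCF4-AM substrate was loaded for 2 h at room temperature, and the 460/530 nm emission ratio was fitted for gain of signal versus DMSO.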

Experiment [5] can be described thus: TOX21_p53_BLA_p4_viability: Viability Assessment in the Tox21 HCT-116 p53 Agonism Beta-lactamase Assay, Phase 4 (AID 2283597).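 Note: hits lower the luminescence signal meaning cytotoxicity.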 In outline: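 In this multiplexed secondary endpoint, HCT116 cells (4000 per well, compound at 5 h, 16 h treatment) received CellTiter-Glo after the beta-lactamase read. Luminescence after 30 min RT reflects ATP, and falling signal marks cytotoxicity.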

Experiment [6] deals with Cellular tumor antigen p53 (Homo sapiens) (UniProt P04637). The experiment can be described thus: TOX21_p53_BLA_p5_ratio: Tox21 HCT-116 p53 Agonism Beta-lactamase Assay, Ratio, Phase 5 (AID 2283599). In outline: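 Beta-lactamase reporter ratio (blue 460 nm over green 530 nm, 405 nm excitation) after 2 h CCF4-AM loading, in HCT-116 cells exposed 16 h at 37 C to compounds pinned at 217-fold dilution. Increases relative to DMSO baseline scored.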

Experiment [7] in a line: TOX21_p53_BLA_p5_viability: Viability Assessment in the Tox21 HCT-116 p53 Agonism Beta-lactamase Assay, Phase 5 (AID 2283600). In outline:
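Here cell health was gauged by ATP levels in wells holding 4000 cells, each treated 16 h with DMSO-delivered compounds at 217-fold dilution; reduced luminescence marked toxicity.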

In experiment [8] the target is Cellular tumor antigen p53 (Homo sapiens) (UniProt P04637). The experiment can be described thus: TOX21_p53_BLA_p4_ratio: Tox21 HCT-116 p53 Agonism Beta-lactamase Assay, Ratio, Phase 4 (AID 2283601). The method, boiled down:
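Signal is the blue/green (460nm/530nm) ratio of cleaved versus uncleaved CCF4-AM substrate, read after 2 h substrate loading. Cells were HCT116 carrying the p53-responsive beta-lactamase reporter, dosed 16 h at 37C, 5% CO2; CellTiter-Glo measured in parallel.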

Sequence of Cellular tumor antigen p53 (Homo sapiens) (P04637 whole entry, looked up): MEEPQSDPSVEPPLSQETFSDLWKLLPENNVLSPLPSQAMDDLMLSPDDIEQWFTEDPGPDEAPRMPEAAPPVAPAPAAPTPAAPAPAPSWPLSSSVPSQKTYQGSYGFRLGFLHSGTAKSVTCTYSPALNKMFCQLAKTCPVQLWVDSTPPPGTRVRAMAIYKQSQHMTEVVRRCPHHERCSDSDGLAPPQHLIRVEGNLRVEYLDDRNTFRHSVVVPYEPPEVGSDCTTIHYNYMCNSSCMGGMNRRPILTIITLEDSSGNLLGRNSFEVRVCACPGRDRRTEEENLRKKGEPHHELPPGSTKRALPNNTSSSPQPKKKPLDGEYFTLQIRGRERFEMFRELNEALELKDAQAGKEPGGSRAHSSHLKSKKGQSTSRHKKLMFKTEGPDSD

On to `CCCCC(=O)OCC(=O)[C@]1(O)Cc2c(O)c3c(c(O)c2[C@@H](O[C@H]2C[C@H](NC(=O)C(F)(F)F)[C@H](O)[C@H](C)O2)C1)C(=O)c1c(OC)cccc1C3=O`, for which the call in experiment [1], in experiment [3], in experiment [5] and in experiment [7] was inactive. The AC50 in experiment [2] is 7.68 µM (active); in experiment [4], 8.58 µM (active); in experiment [6], 7.73 µM (active); in experiment [8] it was 5.24 µM (active).
As to `CC(C(=O)O)c1ccc(C2CCCCC2)c2ccccc12` (configuration not stated), the compound was classed as inactive in experiment [1], in experiment [2], in experiment [3], in experiment [4], in experiment [6] and in experiment [7]. Moreover, the outcome in experiment [8] was inactive. Also, the AC50 in experiment [5] was 31.1 µM (active).
As for `[O]=[Bi]`, the result in experiment [1], in experiment [2], in experiment [3], in experiment [4], in experiment [5] and in experiment [6] was inactive. Also, the compound was classed as inactive in experiment [7] and in experiment [8].
Take `CO[C@H]1C[C@H](O[C@H]2[C@H](C)O[C@@H](O[C@@H]3/C(C)=C/C[C@@H]4C[C@@H](C[C@]5(C=C[C@H](C)[C@@H](C6CCCCC6)O5)O4)OC(=O)[C@@H]4C=C(C)[C@@H](O)[C@H]5OC/C(=C\C=C\[C@@H]3C)[C@]54O)C[C@@H]2OC)O[C@@H](C)[C@@H]1O`: the AC50 was 5.93 µM (active) in experiment [1]; 9.45 µM (active) in experiment [3]; 15.8 µM (active) in experiment [4]; 5.07 µM (active) in experiment [5]; 7.81 µM (active) in experiment [6]; 6.84 µM (active) in experiment [7]. Also, the result in experiment [2] and in experiment [8] was inactive.
On to `CO[C@H]1C[C@H](O[C@@H]2/C(C)=C/C[C@@H]3C[C@@H](C[C@]4(CC[C@H](C)[C@@H](C5CCCCC5)O4)O3)OC(=O)[C@@H]3C=C(C)/C(=N/O)[C@H]4OC/C(=C\C=C\[C@@H]2C)[C@]43O)O[C@@H](C)[C@@H]1O`, for which the compound was classed as inactive in experiment [1], in experiment [2], in experiment [3], in experiment [4], in experiment [6] and in experiment [7]. In experiment [8], the outcome was inactive. In addition, the AC50 in experiment [5] is 40.7 µM (active).
As for `CC1(C)S[C@@H]2[C@H](NC(=O)C(C(=O)O)c3ccccc3)C(=O)N2[C@H]1C(=O)O` (some centres not stated), the result in experiment [1], in experiment [2], in experiment [3], in experiment [4], in experiment [5] and in experiment [6] was inactive. Besides, the result in experiment [7] and in experiment [8] was inactive.
Turning to `O=C(CC(=O)C(F)(F)F)c1ccccc1`, the compound was called inactive in experiment [1], in experiment [2], in experiment [4], in experiment [5], in experiment [6] and in experiment [7]. In addition, the result in experiment [8] was inactive. The AC50 in experiment [3] is 76.4 µM (active).
For the compound `CC1=C(/C=C/C(C)=C/C=C/C(C)=C/C=O)C(C)(C)CCC1`, the AC50 in experiment [1] was 28.7 µM (active); in experiment [3], 36.6 µM (active); in experiment [4], 66.6 µM (active); in experiment [5], 67 µM (active); in experiment [6], 49.1 µM (active); in experiment [7] it was 34.9 µM (active). The AC50 in experiment [8] is 85.6 µM (active). Besides, the result in experiment [2] was inactive.
On to `CC1(C)S[C@@H]2[C@H](NC(=O)Cc3ccccc3)C(=O)N2[C@H]1C(=O)O` (tested in a mixture with another compound), for which the result in experiment [1], in experiment [2], in experiment [3], in experiment [4], in experiment [5] and in experiment [6] was inactive. In addition, the outcome in experiment [7] and in experiment [8] was inactive.
Consider `CO[C@H]1/C=C/O[C@@]2(C)Oc3c(C)c(O)c4c(O)c(c(/C=N/N5CCN(C6CCCC6)CC5)c(O)c4c3C2=O)NC(=O)/C(C)=C\C=C\[C@H](C)[C@H](O)[C@@H](C)[C@@H](O)[C@@H](C)[C@H](OC(C)=O)[C@@H]1C`, for which the half-maximal activity concentration (AC50) in experiment [1] is 33.8 µM (active); in experiment [2], 43.8 µM (active); in experiment [3], 35.3 µM (active); in experiment [4], 42.8 µM (active); in experiment [5], 37.2 µM (active); in experiment [6], 43.2 µM (active). Also, the AC50 in experiment [7] is 42.8 µM (active); in experiment [8] it was 36.8 µM (active).
Consider `O=C(CCCN1CCC(O)(c2ccc(Br)cc2)CC1)c1ccc(F)cc1`, for which the outcome in experiment [1], in experiment [2], in experiment [3], in experiment [4], in experiment [5] and in experiment [6] was inactive. Besides, the call in experiment [7] and in experiment [8] was inactive.
For the compound `O=C1c2cccc(O)c2C(=O)c2c(O)cccc21`, the result in experiment [1], in experiment [2], in experiment [3], in experiment [4], in experiment [5] and in experiment [6] was inactive. Further, the outcome in experiment [7] and in experiment [8] was inactive.
As to `CCCCCCCCCCCCCCCC(=O)O[C@@H]1[C@@H](O)[C@@H](O)[C@@H]([C@H](NC(=O)[C@@H]2C[C@@H](CCC)CN2C)[C@H](C)Cl)O[C@@H]1SC`, the compound was called inactive in experiment [1], in experiment [2], in experiment [3], in experiment [4], in experiment [5] and in experiment [6]. Moreover, the call in experiment [7] and in experiment [8] was inactive.
As for `CC[C@H](C)COC(=O)/C=C/c1ccc(N=Cc2ccc(OC)cc2)cc1`, the AC50 was 43.5 µM (active) in experiment [1], 87.2 µM (active) in experiment [2], 46 µM (active) in experiment [5] and 84.4 µM (active) in experiment [8]. Further, the outcome in experiment [3], in experiment [4], in experiment [6] and in experiment [7] was inactive.
For the compound `CNCC[C@H](Oc1cccc2ccccc12)c1cccs1`, the AC50 was 35.4 µM (active) in experiment [1], 43.5 µM (active) in experiment [2], 35.4 µM (active) in experiment [5] and 43.7 µM (active) in experiment [8]. The call in experiment [3], in experiment [4], in experiment [6] and in experiment [7] was inactive.
Turning to `Nc1c2c(nc3c1CCC3)CCCC2`, the compound was called inactive in experiment [1], in experiment [2], in experiment [3], in experiment [4], in experiment [5] and in experiment [6]. For the same compound, the result in experiment [7] and in experiment [8] was inactive.
With `CCCCCCCC/C=C\CCCCCCCC(=O)NCc1ccc(O)c(OC)c1`, the call in experiment [1], in experiment [2], in experiment [4], in experiment [5], in experiment [6] and in experiment [7] was inactive. The result in experiment [8] was inactive. The AC50 in experiment [3] was 41.5 µM (active).
In the case of `OCCN1CCN(CCCN2c3ccccc3Sc3ccc(Cl)cc32)CC1`, the compound was classed as inactive in experiment [1], in experiment [2], in experiment [3], in experiment [4], in experiment [6] and in experiment [7]. Moreover, the result in experiment [8] was inactive. In addition, in experiment [5], the AC50 was 15.8 µM (active).
Regarding `CCCCCCCC[N+](CCCCCCCC)(CCCCCCCC)CCCCCCCC`, the AC50 in experiment [1] is 18.9 µM (active); in experiment [2], 54.8 µM (active); in experiment [3], 29.3 µM (active); in experiment [4] it was 56.2 µM (active); in experiment [5], 36.2 µM (active); in experiment [6], 64.1 µM (active). Also, the AC50 in experiment [7] is 34 µM (active); in experiment [8] it was 64.5 µM (active).

The AC50 is the concentration at which the activity in the assay is half-maximal.
